Experimental findings from PubChem BioAssay (NCATS) are described below.

Unmarked numbers belong to inactive results. Inconclusive results are not listed. The source made the active and inactive calls. Unless noted, the call rests on the fitted dose curve; in most records, active means well fitted curve in either direction with a large enough effect (not every such curve was filed as active); inconclusive means small, poorly fitted or top-dose-only effect, or another doubt; inactive means flat fitted curve, though single readings scatter.

Assay [1] has as its target Lysosomal acid glucosylceramidase (Homo sapiens) (UniProt P04062). Kind of assay: Glucocerebrosidase-p2 (AID 348; in the data active means potency below about 10 µM; further: potency means the concentration at half of the fitted maximal effect). The following applies: purified GBA, blue fluorogenic substrate, 40 min. A digest of the protocol:
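Compounds titrated from 0.6 nM upwards against 0.2 nM enzyme in pH 5.9 citric acid/KH2PO4, taurocholate, tween-20; blue fluorogenic substrate 80 uM, 40 min room temperature, stopped and read Ex 365/Em 440 for AC50.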

Assay [2] is described as follows: AP1 Signaling Pathway (AID 357).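 Further: ME-180 reporter cells stimulated with EGF at its EC50 level; on the % scale 0 is the no-effect control and ±100 the full control effect.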 As to conditions: ME-180 AP-1-bla reporter, EGF-induced, beta-lactamase ratio, 5 h; at 7.69 µM (top of the series) unless noted. The gist of the method:
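Read-out was the 460nm/530nm emission ratio (excitation 405nm) after CCF4 loading for 2.5 hours at room temperature. Cells carried an AP-1-driven beta-lactamase reporter, were stimulated with EC50 EGF plus compound for 5 hours, and AC50 values came from titrations.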

The nature of assay [3]: NFAT Signaling Pathway (AID 444).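 Further: carbachol stimulus at about its EC50 of 1 µM final; on the % scale 0 is the no-effect control and ±100 the full control effect.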 As to conditions: Jurkat NFAT-bla M1, carbachol, beta-lactamase ratio, 5 h; at 7.69 µM (top of the series) unless noted. The gist of the method: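 Read-out: CCF4 FRET ratio (460 nm/530 nm) after 1 h RT dye loading, used for %activity and AC50 from titration series. Cells: Jurkat NFAT-β-lactamase/M1 line, treated with compound plus 1 uM carbachol for 5 h, 37 °C.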

A short description of assay [4]: Stat Signaling Pathway (AID 446).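 Further: ME-180 cervical cancer cells given 40 pM IL-6 alongside compound; SIE-controlled beta-lactamase reporter measured as 460/530 nm FRET emission ratio; on the % scale 0 is the no-effect control and ±100 the full control effect.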 The following applies: ME-180 (cervical carcinoma) SIE beta-lactamase reporter, IL-6 stimulated, 5 h; at 7.69 µM (top of the series) unless noted. A digest of the protocol: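 IL-6/STAT signaling read in ME-180 cells via an SIE beta-lactamase reporter. Stimulus was 40 pM IL-6 (its AC50) for 5 hrs, so both activation and inhibition register.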
The target of assay [5] is Mitogen-activated protein kinase 10 (Mus musculus) (UniProt Q61831). The experiment in a line: JNK3 AlphaScreen Assay (AID 530).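 Further: kinase came from lysate of stimulated human HepG2 cells; signal reports phosphorylation of biotinylated GST-cJun 1-79 at Ser73 with 10 µM ATP; on the % scale 0 is the no-effect control and ±100 the full control effect.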 As to conditions: JNK3 lysate, c-Jun phosphorylation; series mostly up to 11.4 µM. The gist of the method:
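Compound titrations were preincubated 15 minutes at room temperature with substrate, antibody and pre-activated JNK3-containing HepG2 lysate. Reactions were started with 10 uM ATP and stopped with EDTA-containing bead buffer for AlphaScreen detection.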
On the technique in general: Alpha assays give light when donor and acceptor beads are brought close together.

The target of assay [6] is 3',5'-cyclic-AMP phosphodiesterase 4B (Homo sapiens) (UniProt Q07343). The experiment in a line: qHTS Assay for Inhibitors of PDE-IV (AID 607; active means well fitted activation curve with a large enough effect in the main read-out, with a control signal flat, not every such curve was filed as active; further: % of control where 0% means no effect). As to conditions: HEK293 ACTOne CNG channel cells, membrane potential fluorescence; series mostly up to 22.9 µM. The gist of the method: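 Live HEK293 cells with a modified cyclic nucleotide-gated (CNG) channel report intracellular cAMP via membrane-potential dye fluorescence (ex 535/em 590 nm). Endogenous PDE-IV was targeted. Compounds were tested at up to 22.9 uM final; RO 20-1724 100 uM served as control.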

Assay [7] deals with Glucocorticoid receptor (Homo sapiens) (UniProt P04150). The experiment in a line: GR-GFP Redistribution (AID 450;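 active means compounds whose dose series gives a full or clear partial fitted curve of increased nuclear translocation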; further: potency means the concentration at half of the fitted maximal effect). As to conditions: U2OS GR-GFP nuclear translocation, laser cytometry, 2 h.
Assay [8] has the same target. The experiment in a line: GR-EFC Redistribution (AID 451; calls by dose curve; further: potency means the concentration at half of the fitted maximal effect). The following applies: CHO-K1 GR-EFC translocation, beta-gal luminescence, 2 h. The gist of the method:
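Translocation of GR-ED fusion to nuclear EA restores b-gal, read by luminescence after 1 h room-temperature detection. Engineered CHO-K1 biosensor cells, 1,000/well, exposed 2 h at 37 C to titrations up to 46 uM final.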

Assay [9] deals with Cytochrome P450 2C9 (Homo sapiens) (UniProt P11712). The experiment in a line: qHTS Assay for Inhibitors and Substrates of Cytochrome P450 2C9 (AID 883; active means well fitted curve in the direction sought with a large enough effect; an effect the other way counts as inactive or inconclusive; further: nearly all actives have a fitted effect of over 60% in size; further: potency means the concentration at half of the fitted maximal effect). As to conditions: recombinant CYP2C9, luciferin-H luminescence, 60 min; series mostly up to 11.4 µM. A digest of the protocol:
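Inhibition of CYP2C9 is scored as loss of luminescence, with 57uM sulphaphenazole defining 100% inhibition. Substrate Luciferin-H is used at 100uM, equal to its KM; enzyme at 10nM in 25mM KPO4, 60 min at 37C with NADPH regeneration.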
Background: In qHTS, concentration-response curves come from the screen itself.

The target in assay [10] is Cytochrome P450 3A4 (Homo sapiens) (UniProt P08684). The experiment in a line: qHTS Assay for Inhibitors and Substrates of Cytochrome P450 3A4 (AID 884; active means well fitted curve in the direction sought with a large enough effect; an effect the other way counts as inactive or inconclusive; further: on the % scale 0 is the no-effect control and ±100 the full control effect; nearly all actives have a fitted effect of over 50% in size). The following applies: recombinant CYP3A4, Luciferin-PPXE luminescence; series mostly up to 57.1 µM. A digest of the protocol: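 20 nM human CYP3A4 with 25 uM Luciferin-PPXE (at KM) in 200 mM KPO4, preincubated 10 min with compound; NADPH regeneration started a 60 min RT reaction. Luciferin detected by luminescence, normalized to 57 uM ketoconazole as full inhibition.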

Assay [11] has the same target. The experiment in a line: qHTS Assay for Activators of Cytochrome P450 3A4 (AID 885; active means well fitted curve in the direction sought with a large enough effect; an effect the other way counts as inactive or inconclusive; further: potency means the concentration at half of the fitted maximal effect; nearly all actives have a fitted effect of over 65% in size). As to conditions: recombinant CYP3A4, Luciferin-PPXE luminescence, 60 min; series mostly up to 11.4 µM. The gist of the method: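 Quantitative HTS format: compounds preincubated with 20nM human CYP3A4 and Luciferin-PPXE substrate at KM, reaction started by NADPH regeneration, stopped after 60 min, luciferase luminescence read 20 min later.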

Assay [12] concerns the target Cytochrome P450 2D6 (Homo sapiens) (UniProt P10635). The experiment in a line: qHTS Assay for Inhibitors and Substrates of Cytochrome P450 2D6 (AID 891; active means well fitted curve in the direction sought with a large enough effect; an effect the other way counts as inactive or inconclusive; further: potency means the concentration at half of the fitted maximal effect; nearly all actives have a fitted effect of over 60% in size). As to conditions: recombinant CYP2D6, luciferin-ME EGE luminescence; series mostly up to 11.4 µM. The gist of the method: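 Human CYP2D6 (5 nM) with 30 uM Luciferin-ME EGE (at Km) in 100 mM KPO4, compound preincubated 10 min, then NADPH regeneration system for 60 min at room temperature. Luciferin read by luminescence; normalized to 1.43 uM quinidine.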

The target of assay [13] is Cytochrome P450 2C19 (Homo sapiens) (UniProt P33261). Kind of assay: qHTS Assay for Inhibitors and Substrates of Cytochrome P450 2C19 (AID 899; active means well fitted curve in the direction sought with a large enough effect; an effect the other way counts as inactive or inconclusive; further: potency means the concentration at half of the fitted maximal effect; nearly all actives have a fitted effect of over 60% in size). As to conditions: recombinant CYP2C19, luciferin-H EGE luminescence; series mostly up to 11.4 µM. A digest of the protocol:
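5nM enzyme + 10uM Luciferin-H EGE (=KM), 50mM KPO4; cpd pin-transferred, 10 min 37C; NADPH regen, 60 min 37C; stopped w/ luciferin detection reagent, 20 min; luminescence. Normalized to 57uM ketoconazole (AC100).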

Sequence of 3',5'-cyclic-AMP phosphodiesterase 4B (Homo sapiens) (Q07343 whole entry, looked up): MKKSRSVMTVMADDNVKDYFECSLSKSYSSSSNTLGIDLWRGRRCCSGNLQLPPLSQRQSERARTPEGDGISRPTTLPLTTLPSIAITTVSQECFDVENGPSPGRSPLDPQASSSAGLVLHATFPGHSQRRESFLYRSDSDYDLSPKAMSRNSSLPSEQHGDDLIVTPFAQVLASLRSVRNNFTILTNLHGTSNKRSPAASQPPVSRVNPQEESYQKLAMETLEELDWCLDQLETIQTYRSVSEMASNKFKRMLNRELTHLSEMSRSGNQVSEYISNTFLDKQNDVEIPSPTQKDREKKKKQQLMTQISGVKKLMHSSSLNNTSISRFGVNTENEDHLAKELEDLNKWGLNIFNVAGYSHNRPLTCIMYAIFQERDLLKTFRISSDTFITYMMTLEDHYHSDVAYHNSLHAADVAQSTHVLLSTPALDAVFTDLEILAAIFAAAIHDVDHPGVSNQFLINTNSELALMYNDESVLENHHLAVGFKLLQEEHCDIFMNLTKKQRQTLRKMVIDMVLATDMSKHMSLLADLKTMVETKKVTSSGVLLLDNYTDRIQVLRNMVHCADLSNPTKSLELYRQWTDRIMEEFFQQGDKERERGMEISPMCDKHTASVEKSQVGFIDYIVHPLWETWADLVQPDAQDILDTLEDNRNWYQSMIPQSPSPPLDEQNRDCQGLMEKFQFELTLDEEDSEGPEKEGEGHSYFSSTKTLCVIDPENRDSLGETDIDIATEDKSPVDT
Sequence of Glucocorticoid receptor (Homo sapiens) (P04150 whole entry, looked up): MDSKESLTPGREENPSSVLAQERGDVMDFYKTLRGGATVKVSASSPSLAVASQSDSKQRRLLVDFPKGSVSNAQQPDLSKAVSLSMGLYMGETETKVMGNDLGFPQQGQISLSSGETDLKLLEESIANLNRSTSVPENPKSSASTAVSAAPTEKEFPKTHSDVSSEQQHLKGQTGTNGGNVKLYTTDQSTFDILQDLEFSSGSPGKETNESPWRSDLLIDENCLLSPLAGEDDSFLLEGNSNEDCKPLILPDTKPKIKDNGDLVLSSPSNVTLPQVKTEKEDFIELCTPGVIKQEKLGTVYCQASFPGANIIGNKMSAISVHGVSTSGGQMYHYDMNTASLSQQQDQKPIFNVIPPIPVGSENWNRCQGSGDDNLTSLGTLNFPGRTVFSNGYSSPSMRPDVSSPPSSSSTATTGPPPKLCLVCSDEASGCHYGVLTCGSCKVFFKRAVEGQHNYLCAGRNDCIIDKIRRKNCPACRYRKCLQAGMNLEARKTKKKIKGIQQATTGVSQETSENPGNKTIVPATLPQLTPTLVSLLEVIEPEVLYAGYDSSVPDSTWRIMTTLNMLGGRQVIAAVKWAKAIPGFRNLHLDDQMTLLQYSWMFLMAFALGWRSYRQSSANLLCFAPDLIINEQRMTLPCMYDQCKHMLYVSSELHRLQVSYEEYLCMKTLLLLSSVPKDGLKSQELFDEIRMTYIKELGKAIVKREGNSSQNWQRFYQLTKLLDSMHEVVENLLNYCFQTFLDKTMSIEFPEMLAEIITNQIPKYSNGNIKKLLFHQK
Sequence of Lysosomal acid glucosylceramidase (Homo sapiens) (P04062 whole entry, looked up): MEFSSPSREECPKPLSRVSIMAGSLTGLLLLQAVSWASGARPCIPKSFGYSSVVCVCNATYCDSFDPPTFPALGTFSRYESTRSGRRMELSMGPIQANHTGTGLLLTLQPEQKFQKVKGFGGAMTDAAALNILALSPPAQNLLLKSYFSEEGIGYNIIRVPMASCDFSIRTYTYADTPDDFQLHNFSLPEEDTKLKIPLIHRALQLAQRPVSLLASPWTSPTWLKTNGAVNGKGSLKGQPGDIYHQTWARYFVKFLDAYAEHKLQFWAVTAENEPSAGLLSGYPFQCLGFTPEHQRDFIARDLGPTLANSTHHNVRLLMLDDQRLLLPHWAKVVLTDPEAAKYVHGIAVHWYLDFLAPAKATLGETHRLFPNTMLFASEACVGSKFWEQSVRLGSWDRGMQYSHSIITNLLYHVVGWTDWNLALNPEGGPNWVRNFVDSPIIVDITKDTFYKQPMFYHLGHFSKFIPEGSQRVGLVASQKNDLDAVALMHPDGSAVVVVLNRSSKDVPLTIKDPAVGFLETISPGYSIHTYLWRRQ
Sequence of Cytochrome P450 2C9 (Homo sapiens) (P11712 whole entry, looked up): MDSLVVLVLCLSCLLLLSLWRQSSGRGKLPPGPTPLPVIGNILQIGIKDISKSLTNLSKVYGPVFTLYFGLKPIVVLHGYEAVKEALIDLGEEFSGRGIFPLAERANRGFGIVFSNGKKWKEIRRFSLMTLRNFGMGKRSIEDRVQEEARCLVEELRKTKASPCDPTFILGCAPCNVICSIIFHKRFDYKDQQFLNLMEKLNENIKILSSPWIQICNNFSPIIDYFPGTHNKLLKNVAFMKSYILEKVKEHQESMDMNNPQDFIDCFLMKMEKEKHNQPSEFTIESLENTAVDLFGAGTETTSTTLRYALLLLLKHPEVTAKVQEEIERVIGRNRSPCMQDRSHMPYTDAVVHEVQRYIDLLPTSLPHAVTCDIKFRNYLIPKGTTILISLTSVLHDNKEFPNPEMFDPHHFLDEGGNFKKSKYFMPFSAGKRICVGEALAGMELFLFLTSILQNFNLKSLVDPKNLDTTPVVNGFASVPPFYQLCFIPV
Sequence of Cytochrome P450 3A4 (Homo sapiens) (P08684 whole entry, looked up): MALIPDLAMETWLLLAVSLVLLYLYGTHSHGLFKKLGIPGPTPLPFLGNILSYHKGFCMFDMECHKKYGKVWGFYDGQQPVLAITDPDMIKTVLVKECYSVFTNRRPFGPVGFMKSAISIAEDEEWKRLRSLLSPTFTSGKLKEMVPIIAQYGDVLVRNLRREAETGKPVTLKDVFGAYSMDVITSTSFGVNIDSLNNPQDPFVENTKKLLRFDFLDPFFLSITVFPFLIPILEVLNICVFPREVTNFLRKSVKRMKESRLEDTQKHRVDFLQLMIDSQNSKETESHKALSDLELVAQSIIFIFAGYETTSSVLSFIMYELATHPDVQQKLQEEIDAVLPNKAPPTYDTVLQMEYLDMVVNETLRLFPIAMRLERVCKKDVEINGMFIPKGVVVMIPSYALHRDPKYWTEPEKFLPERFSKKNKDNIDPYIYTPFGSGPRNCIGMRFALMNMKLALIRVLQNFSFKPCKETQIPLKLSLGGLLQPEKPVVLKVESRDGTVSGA
Sequence of Cytochrome P450 2D6 (Homo sapiens) (P10635 whole entry, looked up): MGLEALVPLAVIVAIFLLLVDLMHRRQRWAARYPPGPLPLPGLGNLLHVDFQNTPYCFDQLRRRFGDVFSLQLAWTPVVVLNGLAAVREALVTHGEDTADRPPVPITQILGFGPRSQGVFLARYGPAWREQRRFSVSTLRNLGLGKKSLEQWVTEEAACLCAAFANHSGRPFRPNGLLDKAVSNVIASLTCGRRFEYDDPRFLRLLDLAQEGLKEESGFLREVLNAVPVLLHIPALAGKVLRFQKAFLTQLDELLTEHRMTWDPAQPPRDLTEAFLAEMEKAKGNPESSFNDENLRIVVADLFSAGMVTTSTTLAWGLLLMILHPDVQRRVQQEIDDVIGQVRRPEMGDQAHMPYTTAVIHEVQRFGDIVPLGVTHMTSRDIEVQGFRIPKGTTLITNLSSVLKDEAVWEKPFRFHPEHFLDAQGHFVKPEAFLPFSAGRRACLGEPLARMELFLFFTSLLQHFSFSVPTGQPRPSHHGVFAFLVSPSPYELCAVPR
Sequence of Cytochrome P450 2C19 (Homo sapiens) (P33261 whole entry, looked up): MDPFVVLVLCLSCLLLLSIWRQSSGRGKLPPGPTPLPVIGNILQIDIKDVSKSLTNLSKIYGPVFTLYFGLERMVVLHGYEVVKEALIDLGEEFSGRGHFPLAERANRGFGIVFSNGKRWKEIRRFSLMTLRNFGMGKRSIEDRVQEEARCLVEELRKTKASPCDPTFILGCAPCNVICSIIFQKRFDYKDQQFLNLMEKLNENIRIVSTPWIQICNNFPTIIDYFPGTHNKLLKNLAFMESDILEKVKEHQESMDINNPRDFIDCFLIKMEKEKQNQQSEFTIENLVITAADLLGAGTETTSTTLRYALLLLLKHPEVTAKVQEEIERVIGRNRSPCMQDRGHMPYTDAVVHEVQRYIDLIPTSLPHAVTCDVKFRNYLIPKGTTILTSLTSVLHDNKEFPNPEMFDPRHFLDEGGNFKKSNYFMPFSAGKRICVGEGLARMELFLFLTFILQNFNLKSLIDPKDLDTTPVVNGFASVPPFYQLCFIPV

In the case of `O=C(O)CN(CCN(CC(=O)O)CC(=O)O)CC(=O)O.[Mn]`, the Potency in [1] is above 11.4 µM. Besides, the activity change, negative = inhibition in assay [2] was -0.063%; in [3] it was 7.91%. Also, in assay [4], the activity, negative = inhibition was 8.71%. Besides, the Potency entry in assay [5] and in [6] was “inactive” in each case.

Consider `CCN(CC)COC(=S)S`, for which the Potency in [1] is above 11.4 µM; in assay [7], above 46 µM; in assay [8], above 9.22 µM. For the same compound, the activity change, negative = inhibition in assay [2] was 7.48%; in assay [3] it was -12.2%. The Potency entry in assay [5] and in [6] was “inactive” throughout.

For the compound `CN1CCC[C@@H]1c1cccnc1.O=C(O)c1ccccc1O.O=C([OH2+])c1ccccc1O.O=C([OH2+])c1ccccc1O.[Mn]`, in assay [1], the Potency is above 11.4 µM. In addition, the activity change, negative = inhibition in assay [2] was 10.8%; in assay [3] it was -9.45%. Besides, the activity, negative = inhibition in assay [4] is 17.5%. Moreover, the Potency entry in [5] and in [6] was “inactive” in each case.

As to `O=C(O)[C@@H](O)[C@H](O)C(=O)O`, the results for the Potency in assay [1], in assay [7] and in [8] were above 11.4 µM, above 46 µM and above 9.22 µM, respectively. Besides, the results for the activity change, negative = inhibition in assay [2] and in [3] were -6.26% and 14.9%, respectively. Besides, the Potency entry in [5] and in assay [6] was “inactive” throughout.

Take `CC(C)(CN)SCc1ccccc1`: the values for the Potency in [1], in [7] and in assay [8] were above 11.4 µM, above 46 µM and above 9.22 µM, respectively. For the same compound, the activity change, negative = inhibition in assay [2] is 5.51%; in assay [3] it was -0.0753%. The Potency result in assay [5] and in assay [6] was “inactive” throughout.

For `C[C@H]1CCCC=CC2C[C@H](OC(=O)CN(C)C)C[C@@H]2[C@@H](O)/C=C\C(=O)O1` (some centres not stated), the Potency in [1] was above 11.4 µM; in [7], above 46 µM; in assay [8] it was above 9.22 µM; in assay [11], 3.98 µM (active). Moreover, the activity change, negative = inhibition is -7.78% in [2], 29.7% in assay [3] and 229% [at 11.4 µM] in assay [10]. Further, the Potency result in assay [5], in [6] and in assay [9] was “inactive” throughout.

With `CC1(C)CCC(=O)N[C@H]1CC(=O)C[C@H]1NC(=O)CCC1(C)C`, the Potency in [1] is above 11.4 µM; in assay [7], above 46 µM; in [8], above 9.22 µM. Also, the activity change, negative = inhibition in [2] was -7.26%; in [3], 13%. For the same compound, the Potency entry in [5] and in assay [6] was “inactive” in each case.

For `NC(=O)SCC(=O)Nc1ccc2ncccc2c1`, the Potency in assay [1] was above 11.4 µM; in [7], above 46 µM; in assay [8], above 9.22 µM. Moreover, the activity change, negative = inhibition is 1.01% in assay [2] and 12.1% in assay [3]. Further, the Potency entry in assay [5] and in assay [6] was “inactive” each time.

On to `CC(C)c1ccc2c(c1)CC[C@H]1[C@@](C)(CN)CCC[C@@]21C`, for which the Potency is above 11.4 µM in [1] and 1.26 µM (active) in assay [12]. Also, the activity change, negative = inhibition in [2] is 6.87%; in assay [3] it was 30%. For the same compound, in assay [4], the activity, negative = inhibition is 11.3%. For the same compound, the Potency entry in [5] and in [6] was “inactive” each time.

Regarding `O=C(O)[C@H]1CCCC[C@@H]1c1c2ccc(=O)c(O)c-2oc2c(O)c(O)ccc12`, the Potency in assay [1] is above 11.4 µM; in assay [7], above 46 µM; in assay [8], above 9.22 µM. Moreover, the figures for the activity change, negative = inhibition in assay [2] and in [3] were -17.7% and 0.0388%, respectively. The Potency result in assay [6] is “inactive”.

As to `COc1ccc(-n2c(=O)c(-c3cccs3)nc3cnc(Oc4ccccc4)nc32)cc1`, the Potency is above 11.4 µM in assay [1], above 9.22 µM in assay [7] and above 46 µM in assay [8]. The activity change, negative = inhibition in assay [2] is -6.68%; in [3], -26.9%. Further, the Potency entry in [5] and in assay [6] was “inactive” each time.

`O=C(O)c1ccncc1.O=C(O)c1ccncc1.[Cl][Pt]([Cl])([Cl])[Cl]`: the Potency in assay [1] is above 11.4 µM; in assay [7], above 46 µM; in [8], above 9.22 µM. Besides, the activity change, negative = inhibition in assay [2] was 2.72%; in [3], -19.9%. Besides, the Potency result in [5] and in assay [6] was “inactive” each time.

With `c1ccc(CSCCc2ccncc2)cc1`, the Potency in [1] is above 11.4 µM; in [7], above 46 µM; in [8] it was above 9.22 µM; in [9], 0.316 µM (active); in assay [12] it was 1.26 µM (active). The activity change, negative = inhibition is -1.16% in [2] and -10.1% in [3]. For the same compound, the Potency entry in assay [5] and in [6] was “inactive” in each case.

As to `Cc1cc(OCC(=O)O)c(Cl)cc1Cl`, the Potency in [1] is above 11.4 µM; in assay [7], above 46 µM; in assay [8], above 9.22 µM. The activity change, negative = inhibition is 2.52% in assay [2] and 2.25% in [3]. Also, the Potency result in assay [5] and in assay [6] was “inactive” each time.

On to `C[C@@]1(CO)[C@H](O)CC[C@]2(C)[C@@H]1CC[C@H]1C[C@H]3C[C@]12CC[C@]3(O)COC(=O)CN`, for which the Potency was above 11.4 µM in [1], above 46 µM in assay [7] and above 9.22 µM in [8]. The activity change, negative = inhibition is 5.13% in assay [2] and 23.5% in assay [3]. The Potency entry in assay [5] and in assay [6] was “inactive” each time.

As to `CC1(C)S[C@@H]2[C@H](C(=O)O)N=C(Cc3ccccc3)N2[C@H]1C(=O)O`, the Potency in [1] was above 11.4 µM; in assay [7] it was above 46 µM; in [8] it was above 9.22 µM. The results for the activity change, negative = inhibition in assay [2] and in assay [3] were 2.18% and 8.91%, respectively. The Potency result in [5] and in assay [6] was “inactive” each time.

Take `O=[N+]([O-])c1ccc(CS(=O)Cc2ccccc2)cc1` (configuration not stated): the Potency was above 11.4 µM in assay [1], above 46 µM in assay [7], above 9.22 µM in assay [8] and 1.26 µM (active) in [13]. For the same compound, the activity change, negative = inhibition in assay [2] was -8.79%; in assay [3], -22%. Further, the Potency result in [5] and in assay [6] was “inactive” each time.
